From the supplement of paper PMC11732987, “Enantioselective OTUD7B fragment discovery through chemoproteomics screening and high-throughput optimisation” (Communications Chemistry, 2025)

Key:
Experiment in all cases: log2 ratio of Biotin-Ahx-Ub-VS probe labelling (fragment/DMSO); higher = less target engagement (more negative = stronger competition), active = hit call of the paper (q ≤ 0.05, log2 ratio ≤ -1)
Conditions in all cases: compound concentration: 200 uM; treatment time: 3 h
ALG13 = molecular target: T1, ALG13 (UniProt Q9NP73)
T1 sequence (whole entry): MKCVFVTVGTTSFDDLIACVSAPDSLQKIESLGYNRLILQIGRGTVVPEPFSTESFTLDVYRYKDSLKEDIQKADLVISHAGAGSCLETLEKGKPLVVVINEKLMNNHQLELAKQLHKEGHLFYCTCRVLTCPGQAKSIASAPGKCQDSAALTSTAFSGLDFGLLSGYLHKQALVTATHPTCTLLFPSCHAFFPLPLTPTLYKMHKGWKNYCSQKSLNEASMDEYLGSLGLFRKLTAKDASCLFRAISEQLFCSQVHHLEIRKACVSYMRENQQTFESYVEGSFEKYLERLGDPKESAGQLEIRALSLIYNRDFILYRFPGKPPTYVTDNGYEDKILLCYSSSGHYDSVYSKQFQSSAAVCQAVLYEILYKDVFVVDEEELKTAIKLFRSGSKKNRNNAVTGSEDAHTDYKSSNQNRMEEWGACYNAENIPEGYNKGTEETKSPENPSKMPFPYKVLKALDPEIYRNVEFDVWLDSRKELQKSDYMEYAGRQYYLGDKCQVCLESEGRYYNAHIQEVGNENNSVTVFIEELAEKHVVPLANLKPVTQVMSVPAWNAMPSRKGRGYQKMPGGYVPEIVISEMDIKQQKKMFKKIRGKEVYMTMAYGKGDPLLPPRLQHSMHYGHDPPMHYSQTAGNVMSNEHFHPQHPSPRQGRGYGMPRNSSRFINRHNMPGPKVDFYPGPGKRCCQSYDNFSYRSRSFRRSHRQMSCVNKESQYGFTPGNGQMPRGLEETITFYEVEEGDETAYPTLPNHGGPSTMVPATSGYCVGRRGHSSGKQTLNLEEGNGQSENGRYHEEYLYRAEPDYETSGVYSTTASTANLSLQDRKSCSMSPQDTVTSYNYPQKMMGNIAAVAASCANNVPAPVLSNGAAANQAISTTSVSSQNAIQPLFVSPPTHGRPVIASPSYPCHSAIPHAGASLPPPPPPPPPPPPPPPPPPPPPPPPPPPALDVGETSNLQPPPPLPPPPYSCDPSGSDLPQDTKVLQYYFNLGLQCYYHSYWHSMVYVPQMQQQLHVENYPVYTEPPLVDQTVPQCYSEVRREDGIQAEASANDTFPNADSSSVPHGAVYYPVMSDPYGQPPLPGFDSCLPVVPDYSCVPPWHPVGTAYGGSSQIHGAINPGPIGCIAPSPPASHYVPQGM
In short: (§1)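 Using Biotin-Ahx-Ub-VS at 0.5 µM final for 1 h, DUBs were labelled in HEK293T lysate (495 µg per sample) that had first been treated in triplicate with fragment at 200 µM or vehicle for 3 h. NeutrAvidin enrichment, LysC and trypsin digestion and diaPASEF LC-MS/MS followed. Spectronaut label-free quantities were global-median-normalised. Values are average log2 fragment/vehicle ratios by unpaired t-test, using proteins with ≥2 unique peptides.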

ATXN3 = ATXN3 (UniProt P54252)
Sequence of ATXN3 (P54252 whole entry): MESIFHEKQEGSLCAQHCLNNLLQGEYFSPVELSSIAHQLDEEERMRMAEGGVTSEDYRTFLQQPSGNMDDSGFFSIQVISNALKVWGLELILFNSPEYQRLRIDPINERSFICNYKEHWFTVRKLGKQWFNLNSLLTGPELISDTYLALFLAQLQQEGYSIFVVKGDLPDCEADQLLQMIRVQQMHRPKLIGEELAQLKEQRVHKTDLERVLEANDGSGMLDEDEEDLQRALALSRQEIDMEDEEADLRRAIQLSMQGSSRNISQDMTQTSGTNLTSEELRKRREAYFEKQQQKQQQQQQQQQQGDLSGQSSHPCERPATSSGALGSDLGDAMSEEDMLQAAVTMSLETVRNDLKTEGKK
In short: as §1

BAP1 = molecular target: T2, BAP1 (UniProt Q92560)
T2 sequence (whole entry): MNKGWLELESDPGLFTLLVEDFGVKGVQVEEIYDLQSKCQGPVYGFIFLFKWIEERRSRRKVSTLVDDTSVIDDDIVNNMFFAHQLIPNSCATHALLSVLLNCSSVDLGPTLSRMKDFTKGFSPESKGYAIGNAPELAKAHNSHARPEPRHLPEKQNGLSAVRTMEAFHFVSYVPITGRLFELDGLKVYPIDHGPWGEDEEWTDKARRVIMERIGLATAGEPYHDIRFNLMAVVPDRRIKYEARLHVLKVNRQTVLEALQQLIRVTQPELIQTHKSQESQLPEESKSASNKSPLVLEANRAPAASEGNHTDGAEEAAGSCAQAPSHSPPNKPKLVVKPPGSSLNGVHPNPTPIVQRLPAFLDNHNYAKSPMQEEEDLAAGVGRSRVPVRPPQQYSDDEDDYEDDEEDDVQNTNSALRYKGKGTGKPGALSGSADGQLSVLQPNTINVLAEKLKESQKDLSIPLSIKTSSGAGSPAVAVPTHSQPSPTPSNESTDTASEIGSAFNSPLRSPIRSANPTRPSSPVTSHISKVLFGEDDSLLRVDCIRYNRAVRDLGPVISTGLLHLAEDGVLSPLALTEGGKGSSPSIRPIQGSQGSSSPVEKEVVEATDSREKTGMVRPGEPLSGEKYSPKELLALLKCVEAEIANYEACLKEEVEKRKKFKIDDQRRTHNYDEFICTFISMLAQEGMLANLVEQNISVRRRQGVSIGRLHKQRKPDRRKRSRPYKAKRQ
In short: as §1

EIF3F = EIF3F (UniProt O00303)
Sequence of EIF3F (O00303 whole entry): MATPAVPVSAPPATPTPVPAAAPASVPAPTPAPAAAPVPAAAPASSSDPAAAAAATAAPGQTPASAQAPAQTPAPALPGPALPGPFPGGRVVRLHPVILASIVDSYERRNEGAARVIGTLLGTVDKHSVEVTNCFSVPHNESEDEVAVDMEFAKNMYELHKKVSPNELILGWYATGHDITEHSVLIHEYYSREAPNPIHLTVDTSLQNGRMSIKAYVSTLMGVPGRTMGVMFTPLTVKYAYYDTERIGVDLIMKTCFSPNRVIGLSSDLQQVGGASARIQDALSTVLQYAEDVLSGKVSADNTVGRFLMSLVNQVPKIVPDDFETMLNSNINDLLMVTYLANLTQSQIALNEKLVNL
In short: as §1

EIF3H = EIF3H (UniProt O15372)
Sequence of EIF3H (O15372 whole entry): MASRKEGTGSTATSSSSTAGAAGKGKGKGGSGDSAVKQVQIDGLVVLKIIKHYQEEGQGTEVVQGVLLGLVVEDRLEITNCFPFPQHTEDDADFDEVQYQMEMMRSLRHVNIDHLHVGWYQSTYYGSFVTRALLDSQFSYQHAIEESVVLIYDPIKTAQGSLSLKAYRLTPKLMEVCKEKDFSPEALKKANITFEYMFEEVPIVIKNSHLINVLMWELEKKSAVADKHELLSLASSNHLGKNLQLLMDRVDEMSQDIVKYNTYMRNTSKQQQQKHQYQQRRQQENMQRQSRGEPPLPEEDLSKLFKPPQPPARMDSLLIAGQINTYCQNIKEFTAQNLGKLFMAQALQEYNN
In short: as §1

FAM105A = molecular target: T3, FAM105A (UniProt Q9NUU6)
T3 sequence (whole entry): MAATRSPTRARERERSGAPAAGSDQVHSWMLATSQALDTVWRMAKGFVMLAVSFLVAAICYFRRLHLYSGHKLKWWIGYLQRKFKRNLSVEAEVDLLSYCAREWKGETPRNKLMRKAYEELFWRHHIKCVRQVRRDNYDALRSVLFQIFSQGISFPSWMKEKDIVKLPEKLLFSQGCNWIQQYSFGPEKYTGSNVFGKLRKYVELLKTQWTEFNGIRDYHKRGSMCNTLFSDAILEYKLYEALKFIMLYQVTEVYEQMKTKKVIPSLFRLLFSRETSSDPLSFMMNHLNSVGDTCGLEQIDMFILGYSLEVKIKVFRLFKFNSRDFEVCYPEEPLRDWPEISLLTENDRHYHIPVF
In short: as §1

OTUB1 = OTUB1 (UniProt Q96FW1)
Sequence of OTUB1 (Q96FW1 whole entry): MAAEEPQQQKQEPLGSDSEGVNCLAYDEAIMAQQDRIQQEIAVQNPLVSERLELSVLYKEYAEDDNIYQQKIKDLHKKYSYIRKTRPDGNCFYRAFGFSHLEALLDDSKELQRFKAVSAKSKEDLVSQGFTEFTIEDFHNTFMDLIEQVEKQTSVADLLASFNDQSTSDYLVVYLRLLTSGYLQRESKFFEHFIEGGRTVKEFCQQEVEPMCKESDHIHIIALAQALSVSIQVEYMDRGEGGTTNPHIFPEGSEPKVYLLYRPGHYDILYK
In short: as §1

OTUD4 = molecular target: T4, OTUD4 (UniProt Q01804)
T4 sequence (whole entry): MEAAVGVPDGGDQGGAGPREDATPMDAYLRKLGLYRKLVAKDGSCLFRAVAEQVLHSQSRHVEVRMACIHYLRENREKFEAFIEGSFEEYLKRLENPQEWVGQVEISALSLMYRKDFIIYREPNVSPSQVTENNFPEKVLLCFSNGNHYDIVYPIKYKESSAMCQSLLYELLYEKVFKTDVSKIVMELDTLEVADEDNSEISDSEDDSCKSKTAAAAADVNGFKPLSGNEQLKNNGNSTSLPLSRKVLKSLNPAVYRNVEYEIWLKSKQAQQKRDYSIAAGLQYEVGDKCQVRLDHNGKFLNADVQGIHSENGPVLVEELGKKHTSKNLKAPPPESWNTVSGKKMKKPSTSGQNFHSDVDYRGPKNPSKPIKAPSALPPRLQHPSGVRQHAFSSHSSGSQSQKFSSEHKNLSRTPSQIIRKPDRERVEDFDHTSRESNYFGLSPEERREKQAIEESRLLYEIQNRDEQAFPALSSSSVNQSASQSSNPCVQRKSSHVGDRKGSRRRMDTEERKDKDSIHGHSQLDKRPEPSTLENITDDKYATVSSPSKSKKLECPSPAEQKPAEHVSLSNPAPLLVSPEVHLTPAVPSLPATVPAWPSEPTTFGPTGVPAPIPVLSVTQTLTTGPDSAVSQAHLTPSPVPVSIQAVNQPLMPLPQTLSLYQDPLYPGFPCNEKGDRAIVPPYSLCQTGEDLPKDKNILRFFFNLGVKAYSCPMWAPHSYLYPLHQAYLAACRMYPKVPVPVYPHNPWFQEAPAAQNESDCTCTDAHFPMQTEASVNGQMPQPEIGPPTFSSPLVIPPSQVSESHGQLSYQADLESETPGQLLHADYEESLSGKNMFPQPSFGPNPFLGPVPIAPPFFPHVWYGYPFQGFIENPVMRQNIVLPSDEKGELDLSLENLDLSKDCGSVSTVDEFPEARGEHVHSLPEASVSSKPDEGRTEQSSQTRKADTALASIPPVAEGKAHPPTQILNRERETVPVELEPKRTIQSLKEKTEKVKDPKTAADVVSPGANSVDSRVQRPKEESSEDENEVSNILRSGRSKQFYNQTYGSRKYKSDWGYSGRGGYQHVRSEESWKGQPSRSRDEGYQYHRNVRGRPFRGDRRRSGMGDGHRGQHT
In short: as §1

OTUD5 = molecular target: T5, OTUD5 (UniProt Q96G74)
T5 sequence (whole entry): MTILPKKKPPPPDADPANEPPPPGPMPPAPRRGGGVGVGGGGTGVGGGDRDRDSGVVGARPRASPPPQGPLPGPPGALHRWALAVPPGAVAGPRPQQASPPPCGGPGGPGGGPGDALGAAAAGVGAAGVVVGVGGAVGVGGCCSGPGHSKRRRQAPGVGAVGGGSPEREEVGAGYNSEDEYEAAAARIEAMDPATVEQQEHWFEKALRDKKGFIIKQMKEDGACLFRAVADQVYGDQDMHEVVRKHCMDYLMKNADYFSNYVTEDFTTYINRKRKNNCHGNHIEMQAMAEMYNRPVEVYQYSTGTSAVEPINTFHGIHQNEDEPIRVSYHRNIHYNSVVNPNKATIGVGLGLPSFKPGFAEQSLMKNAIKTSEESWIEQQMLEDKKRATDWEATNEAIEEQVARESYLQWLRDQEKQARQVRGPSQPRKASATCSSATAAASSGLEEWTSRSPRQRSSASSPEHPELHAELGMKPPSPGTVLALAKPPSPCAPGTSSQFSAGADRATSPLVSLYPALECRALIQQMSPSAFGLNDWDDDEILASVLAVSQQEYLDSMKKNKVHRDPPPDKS
In short: as §1

Measured: log2 ratio of Biotin-Ahx-Ub-VS probe labelling

Cl.Cn1ncc2c1CCCC2NC(=O)CCl (centres undefined)
active: OTUD4 -1.75
inactive: ALG13 0.35 | ATXN3 -0.16 | BAP1 -0.894 | EIF3F -0.378 | EIF3H 0.457 | FAM105A 0.0219 | OTUB1 -0.186 | OTUD5 -0.0276
